PubChem BioAssay

Tests used:
[1] = target: Tumor necrosis factor receptor superfamily member 10B (Homo sapiens) (UniProt O14763); assay: viability loss of caspase-8 NB7 cells with TRAIL – with/without TRAIL, luminescence panel, confirmation (AID 651596); settings: NB7 neuroblastoma + caspase-8, TRAIL sensitization, NB7 Caspase-8, with TRAIL, mean of runs, at 10 µM, stronger effect = higher value
[2] = as above; settings: NB7 neuroblastoma + caspase-8, without TRAIL, NB7 Caspase-8, without TRAIL, mean of runs, at 10 µM

Chain of Tumor necrosis factor receptor superfamily member 10B (Homo sapiens) (O14763 whole entry, looked up): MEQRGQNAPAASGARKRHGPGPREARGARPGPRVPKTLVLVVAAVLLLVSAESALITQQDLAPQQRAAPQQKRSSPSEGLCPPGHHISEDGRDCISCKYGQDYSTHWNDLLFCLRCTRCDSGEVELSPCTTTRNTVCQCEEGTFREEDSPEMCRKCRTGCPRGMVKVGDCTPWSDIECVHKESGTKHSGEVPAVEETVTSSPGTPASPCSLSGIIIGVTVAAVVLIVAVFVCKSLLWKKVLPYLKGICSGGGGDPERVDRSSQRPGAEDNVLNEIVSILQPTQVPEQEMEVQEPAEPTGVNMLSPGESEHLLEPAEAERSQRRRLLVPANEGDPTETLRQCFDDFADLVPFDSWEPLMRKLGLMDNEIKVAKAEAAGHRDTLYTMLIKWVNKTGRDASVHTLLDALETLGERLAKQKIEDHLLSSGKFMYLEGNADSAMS

SMILES | activity [1] [%] | activity [2] [%]
O=C(NCCc1cccc(Cl)c1)c1ccc2c(c1)OCO2 | 47.7 | 39.4
COc1ccc(C2NN=C(c3ccc(C)cc3)S2)cc1 (stereo unspecified) | 51.8 | 42.1
CC(C)CC(/C(O)=C(\C#N)c1nc2ccccc2[nH]1)N1C(=O)c2ccccc2C1=O (stereo unspecified) | 66.3 | 61.7
CN(C(=O)c1ccco1)c1nc2c(s1)CCCC2 | 58.4 | 60.5
O=C(Nc1nc2cc3c(cc2s1)OCCO3)c1cccs1 | 66.6 | 64.6
Cc1cccnc1NC(=S)NC(=O)c1cccs1 | 73.2 | 66.8
NC(=O)c1ccccc1NC(=O)/C=C/c1ccccc1 | 67.8 | 70.7
O=C(N/N=C/c1cccc(NC(=O)c2ccc(Cl)cc2)c1)c1ccc(O)cc1 | 58.4 | 42
Cc1ccc(C2=NN(C(=O)CCl)C(c3ccco3)C2)o1 (stereo unspecified) | 98.5 | 98.2
O=C(CCl)Nc1ccccc1C(=O)Nc1ccc2c(c1)OCO2 | 74.1 | 73.8
COc1ccccc1NC(=O)CSc1ccc(-c2ccc(-n3ccnc3)cc2)nn1 | 47 | 38.6
O=C(c1ccncc1)N1CCN(c2cc(-c3ccccc3)nc3cc(-c4cccc(Cl)c4)nn23)CC1 | -0.725 | -15.8
O=C(COC(=O)c1n[nH]c2ccccc12)NC(=O)NC12CC3CC(CC(C3)C1)C2 | 51.5 | 57
COc1ccc(C(=O)Nc2ccccc2C(=O)N/N=C/c2ccco2)cc1 | 87.6 | 59.1
c1ccc2sc(NN=C3CCCCCC3)nc2c1 | 59.8 | 46.7
Cc1ccc(OCC(=O)NC(=S)Nc2ccccn2)c(Br)c1 | 86.3 | 81.9
Cc1nc(-c2ccc(NC(=O)CC(C)C)cc2)cs1 | 51.7 | 55.5
C=C1CC(COc2cc(=O)oc3ccccc23)(c2ccccc2)OC1=O (stereo unspecified) | 89.5 | 96.5
COc1ccc(Oc2c(Cl)cnn(-c3ccccc3)c2=O)cc1 | 98.4 | 94.4
O=c1cc(-c2ccccc2)oc2ccc3ccccc3c12 | 92.2 | 90.1
Cc1ccnc(NC(=O)c2sc3ccccc3c2Cl)c1 | 91.6 | 90.8
COc1ccc2c(n1)Sc1nc3ccccc3nc1N2 | 4.47 | 4.42
Cc1ccc(-c2nc(N/N=C/c3cccnc3)c3ccccc3n2)cc1 | 94.3 | 88.2
